# Compounds with a hit are over-represented: about 19% of the library has one in this group of screens.
# TDP1 cell CPT: qHTS for Inhibitors of human tyrosyl-DNA phosphodiesterase 1 (TDP1): qHTS in cells in presence of CPT. chicken DT40 Tdp1-/-;hTDP1 cells + 20 nM CPT, ATP luminescence, 48 h. Potency, µM (titrated, usually from 46.2 µM), hits mostly inhibitors. 420,000 tested, 12% active. AID 686979, 2013; note: nearly all actives have a fitted effect of over 55% in size
#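 Chicken DT40 Tdp1-/- cells stably complemented with human TDP1 were seeded at 400 cells/well in medium containing 20 nM camptothecin, exposed to pin-transferred compounds, and grown at 37 °C for at least 48 hr. Viability was read as ATP luminescence.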
# HT1080 IDH1KD tx: qHTS for induction of synthetic lethality in tumor cells producing 2HG: qHTS for the HT-1080-IDH1KD cell line. HT-1080 IDH1 knockdown viability, ATP luminescence, 48 h. Potency, µM (doses to about 46.1 µM), actives largely listed as cytotoxic. 360,000 tested, 2% active. AID 686971, 2013
#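 CellTiter-Glo luminescence after 48 h compound exposure at 37 degrees C of IDH1-knockdown HT-1080 cells in 5% FBS RPMI. %Activity scaled between DMSO wells and cell-free media wells, with curves fitted and assigned curve classes.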
# HT1080-NT tox: qHTS for induction of synthetic lethality in tumor cells producing 2HG: qHTS for the HT-1080-NT fibrosarcoma cell line | HT-1080-NT fibrosarcoma viability, CellTiter-Glo ATP luminescence, 48 h | Potency, µM (highest dose often 46.1 µM), usual class: cytotoxic | 360,000 tested, 1.6% active;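 note: NT is the 2HG producing partner of a matched IDH1 knockdown line; nearly all actives have a fitted effect of over 55% in size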
#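 HT-1080-NT; 750 cells/well; 5% FBS RPMI; 48 h compound, 37 degrees C; CellTiter-Glo luminescence; curve fitting and curve-class assignment.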
# DT40 TDP1 no CPT: qHTS for Inhibitors of human tyrosyl-DNA phosphodiesterase 1 (TDP1): qHTS in cells in absence of CPT; DT40 Tdp1-/- hTDP1 cells, no CPT, ATP luminescence, 48 h; Potency, µM (top dose mostly 46.2 µM), hits mostly inhibitors; 420,000 tested, 15% active; note: nearly all actives have a fitted effect of over 55% in size
#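 A cellular qHTS used chicken DT40 cells lacking endogenous Tdp1 but carrying stably transfected human TDP1. Compounds were applied without camptothecin, and cell growth kinetics were judged by ATP-dependent luminescence after ≥48 hr.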
# IL-1B inflam inh: qHTS for Inhibitors of Inflammasome Signaling: IL-1-beta AlphaLISA Primary Screen | activity change, % at 57.5 µM | AID 743279, 2014 | THP-1 LPS/ATP IL-1B secretion, AlphaLISA, 16 h; hits give low values | 360,000 tested, 4.7% active; in the data active = activity change below about -50%; inconclusive = mostly about -30% to -49%
#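 THP-1 cells pretreated 1 hr with compounds (up to 57.5 uM final), then stimulated with LPS (250 ng/mL final) plus ATP (1.25 mM final); secreted IL-1B measured by AlphaLISA after 16 hr, decreased signal indicating inhibition.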
# Hits are given with their value; n = inactive; u = inconclusive; x = no result given; [ ] = dose if it differs, or a comment. Unless noted, calls come from the whole dose curve; as a rule, active = well fitted curve in the direction sought with a large enough effect; inconclusive = small, poorly fitted or top-dose-only effect, or another doubt; inactive = no such curve, though single readings can be large; an effect the other way counts as inactive or inconclusive.
SMILES,TDP1 cell CPT,HT1080 IDH1KD tx,HT1080-NT tox,DT40 TDP1 no CPT,IL-1B inflam inh
C(=C\c1ccccc1)/CN1CCN(C(c2cccs2)c2nnnn2C2CCCC2)CC1 (centres undefined),u,u,u,u,n
NC(=O)COc1ccc(/C=C2\C(=O)ON=C2c2ccccc2)cc1,16µM,n,n,15µM,u
CCOC(=O)c1c(NC(=O)CNCCOC)sc2c1CCCC2,u,n,n,11.6µM,n
C/C(=N\NC(=O)CCC(=O)Nc1ccc(C)c(C)c1)c1cccs1,n,n,n,n,n
CCCNC(=O)CN1CCN(c2ncc(NC(=O)c3ccc(Cl)cc3)cc2C(=O)O)CC1,n,x,x,n,x
O=C(/C=C/c1cccc([N+](=O)[O-])c1)c1ccc2c(c1)OCCO2,u,u,u,18µM,n
CCCOc1ccc(/C=N/Nc2ccccc2[N+](=O)[O-])c(OCCC)c1,n,n,n,u,n
COc1cccc(NC(=O)CCc2nnc3n(Cc4ccccc4Cl)c(=O)c4ccccc4n23)c1,16µM,x,x,u,x
O=S(=O)(c1cccc(F)c1)N1CCC(Oc2ccc(-n3cnnn3)cc2)CC1,16.4µM,x,x,14.6µM,x
O=C(CNS(=O)(=O)c1ccc(Cl)cc1)N1CCN(c2ccc(F)cc2)CC1,u,n,n,u,n
Cc1ccc(-c2[nH]c3ccccc3c2SCCN)cc1,u,n,n,15µM,-65
Cc1c(C(=O)c2ccc(Cl)c(Cl)c2)cnc2cc3c(cc12)OCO3,u,n,n,u,n
CCOC(=O)CSCC(=O)N1N=C(c2cccs2)CC1c1ccc(F)cc1 (centres undefined),14.6µM,n,n,u,n
CCc1nc2ccccc2c(C(=O)OCC(=O)NC(=O)c2cccn2C)c1C,u,n,n,u,n
CCCn1c(N)c(C(=O)CSc2nnc(N)s2)c(=O)[nH]c1=O,n,n,n,n,n
CCOc1ccc(N2CC(C(=O)Nc3cccc(S(=O)(=O)N4CCOCC4)c3)CC2=O)cc1 (centres undefined),n,n,n,u,n
S=C(NCCc1ccccc1)Nc1ccc(Br)cn1,u,n,n,15µM,n
CCOc1ccc(NC(=O)c2cnn3c2NC(c2cccc(OC)c2)=CC3c2ccccc2)cc1 (centres undefined),20.6µM,x,x,20.6µM,x
CC(=O)Nc1cccc(NC(=O)CSc2nc(C3CC3)nc3ccccc23)c1,4.1µM,u,u,7.3µM,-79
Cc1ccc(S(=O)(=O)CCC(=O)Nc2nc(-c3ccccn3)cs2)cc1,6.5µM,n,n,5.8µM,n
Cc1cc(C)c2cc(C#N)c(N3CCCN(C(=O)c4cnccn4)CC3)nc2c1,n,n,n,18µM,n
CCN(C(=O)Cn1cc(S(=O)(=O)Cc2ccccc2Cl)c2ccccc21)c1ccccc1,16.4µM,x,x,23.1µM,x
Cc1cc(C(=O)CN2C(=O)C(=O)N(Cc3ccco3)C2=O)c(C)n1CCc1ccc(F)cc1,21µM,u,u,u,n
O=C(Nc1ccc2c(c1)OCCO2)C1CCCN1C(=O)Nc1ccc(F)cc1 (centres undefined),n,n,n,n,n
C[C@H](NC(=O)c1ccc2ccccc2c1)C(=O)N1CCC2(CC1)NCCc1[nH]cnc12,n,n,n,n,n
SMILES,TDP1 cell CPT,HT1080 IDH1KD tx,HT1080-NT tox,DT40 TDP1 no CPT,IL-1B inflam inh
CCCN(CCC)C(=O)Cn1c(=O)n(-c2ccc(Cl)c(Cl)c2)c(=O)c2c(C)c(C(=O)N(C)C)sc21,n,x,x,n,x
CC(C)Cc1nc2cc(NS(=O)(=O)N(C)C)cc(C(=O)N3CCN(c4ccccc4)CC3)c2n1C,n[9.04 µM],x,x,n,x
Cn1c(SCC(=O)Nc2ccc(C(N)=O)cc2)nc2c(c1=O)SCC2,n,n,n,n,n
N#CCCn1c(=O)c(-c2cccs2)nc2cnc(N3CCNCC3)nc21,u,x,x,3.7µM,x
CC(=O)OC1C[C@@]2(C)C(c3ccoc3)OC(=O)C3O[C@@]32[C@]2(C)C(OC(C)=O)CC3C(C)(C)C(OC(C)=O)CC(OC(C)=O)[C@@]3(C)C12 (some centres undefined),n,x,x,n,x
COCc1cc(C)nc(N/N=C/c2ccc(-c3ccc(Cl)cc3[N+](=O)[O-])o2)c1C#N,n,n,n,n,n
FC(F)(F)c1cccc(NC(=S)NNC(=S)NCc2ccccc2)c1,u,n,u,26µM,n
O=C(NCC(c1ccc(F)cc1)N1CCOCC1)c1ccc(C(=O)c2ccccc2)cc1 (centres undefined),u,n,n,20.6µM,n
COc1ccc(CN2CCC(Oc3ccc(C(=O)N4CCCCC4)cc3)CC2)cc1C,u,n,n,u,-53
COc1ccc(CCNCC(O)COc2cccc(C(C)=O)c2)cc1OC (centres undefined),n,n,n,u,n
Cc1cccc(N(C(=O)c2snc(C(N)=O)c2N)C(C(=O)NCc2ccccc2)c2ccncc2)c1 (centres undefined),n,u,18.4µM,u,n
Cc1ccc(NS(=O)(=O)c2c(C)ccc3nsnc23)c([N+](=O)[O-])c1,n,n,n,n,n
CSc1ccc(/C=C/c2nc3ccccc3n2S(=O)(=O)c2ccc(F)c(C)c2)cc1,18.4µM,x,x,20.6µM,x
O=C(C[C@H]1C[C@H](C(=O)N2CCOCC2)[C@@]2(CCC3CCCC3)c3[nH]c4ccc(Cl)cc4c3CCN2C1=O)NCCCn1ccnc1,u,u,u,u,-59
Cc1ccc(C(=O)Nc2ccc3c(c2)OCO3)cc1S(=O)(=O)N1CCCC1,u,n,n,7.3µM,n
N#Cc1cn(-c2ccccc2)nc1-c1cc2ccccc2oc1=O,u,n,n,16µM,n
O=c1c2ccccc2nc2c3ccccc3c(NCc3ccco3)nn12,u,n,n,20.6µM,n
COc1ccc(CN2CCCC(CO)(Cc3cccc(Cl)c3)C2)cc1OC (centres undefined),n,n,n,21µM,n
COC(=O)C1=C(CCc2ccccc2)NC(=O)NC1c1ccc(C#N)cc1 (centres undefined),n,n,n,n,n
COc1ccc(CCNCC(O)COc2ccc(Cl)cc2)cc1OC (centres undefined),u,n,n,n,u
NC(=O)c1c(NC(=O)c2ccncc2)sc2c1CCCCCC2,n,n,n,u,n
CCOC(=O)C1=C(NC#N)OC(C)=C(C)C1c1ccc(O)cc1 (centres undefined),23µM,n,n,21µM,n
CCOC(=O)C1(Cc2ccccc2)CCCCCC1=O (centres undefined),u,n,n,u,n
